Source: PubChem BioAssay (National Center for Advancing Translational Sciences (NCATS))
Compounds with a hit are over-represented: about 10% of the library has one in this group of screens.
GLS inhibitor: qHTS for Inhibitors of Glutaminase (GLS) | Glutaminase kidney isoform, mitochondrial (Homo sapiens), O94925 | GLS enzymatic activity, qHTS titration | Potency, µM (series often up to 45.5 µM), for the others: top-dose activity change, negative = inhibition, usual class: inhibitors | 410,000 compounds, 0.21% hits | AID 624170, 2012; note: % is set by controls: 0 for no effect and ±100 for the full control effect
Target sequence (O94925 whole entry, looked up, canonical isoform): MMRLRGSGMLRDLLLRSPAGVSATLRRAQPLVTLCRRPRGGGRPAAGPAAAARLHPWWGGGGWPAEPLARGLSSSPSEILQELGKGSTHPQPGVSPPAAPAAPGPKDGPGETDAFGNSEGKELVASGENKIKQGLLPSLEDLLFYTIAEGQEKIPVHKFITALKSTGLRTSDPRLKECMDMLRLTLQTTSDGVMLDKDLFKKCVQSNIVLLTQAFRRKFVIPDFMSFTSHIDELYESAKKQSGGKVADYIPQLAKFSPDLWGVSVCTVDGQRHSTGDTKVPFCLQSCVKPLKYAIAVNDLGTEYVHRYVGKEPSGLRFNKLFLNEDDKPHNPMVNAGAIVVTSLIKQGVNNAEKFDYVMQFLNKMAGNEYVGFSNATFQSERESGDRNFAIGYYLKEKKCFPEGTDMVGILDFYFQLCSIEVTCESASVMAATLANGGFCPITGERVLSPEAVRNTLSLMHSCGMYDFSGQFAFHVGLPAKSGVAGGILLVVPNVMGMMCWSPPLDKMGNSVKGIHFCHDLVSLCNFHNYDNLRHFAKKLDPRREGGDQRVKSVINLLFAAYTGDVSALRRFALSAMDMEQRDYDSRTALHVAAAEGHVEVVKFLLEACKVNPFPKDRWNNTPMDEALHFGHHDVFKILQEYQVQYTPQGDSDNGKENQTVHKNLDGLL
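hKGA; 45 mM KH2PO4 pH 8.2 + 0.02% Tween-20; cpd via pin tool; 1 mM Gln soln; GluOx/HRP/Amplex Red; RT 30 min; fluor. t0 & final.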
G9a block: qHTS Assay for Inhibitors of Histone Lysine Methyltransferase G9a | G9a H3K9 monomethylation, AlphaScreen, 2 h | Histone-lysine N-methyltransferase EHMT2 (Homo sapiens), Q96KQ7 | 350,000 compounds, 8.8% hits | Potency, µM (titrated, usually from 102 µM), for inactives: at the top dose activity, negative = inhibition, usual class: inhibitors; note: % is set by controls: 0 for no effect and ±100 for the full control effect; nearly all actives have a fitted effect of over 75% in size
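AlphaScreen detection with an anti-monomethyl H3K9 antibody quantified product after a 2 h room-temperature reaction containing 500 nM biotinylated H3K9 peptide, 20 µM SAM and 20 nM enzyme, which had been preincubated 15 min with compound.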
HP1b chromo inh: HTS for Inhibitors of HP1-beta Chromodomain Interactions with Methylated Histone Tails | Chromobox protein homolog 1 (Homo sapiens), P83916 | AlphaScreen HP1-beta / biotin-H3K9me3 peptide binding | Potency, µM (doses to about 114 µM), inactives show at the top dose activity change, negative = inhibition, hits mostly inhibitors | 390,000 compounds, 0.56% hits; note: nearly all actives have a fitted effect of over 70% in size
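Compound inhibition of the preformed complex between 50 nM HP1-beta and 50 nM biotinylated H3K9me3 peptide was read by AlphaScreen. Buffer was PBS pH 7.4 with 0.01% Tween-20. Incubations ran 30 min at room temperature, with 10 ug/mL donor/acceptor beads.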
JMJD2A Tudor: qHTS Assay for Inhibitors of JMJD2A-Tudor Domain | 390,000 compounds, 4.4% hits | Potency, µM (top dose mostly 114 µM), for the others: top-dose activity change, negative = inhibition, hits mostly inhibitors | AlphaScreen JMJD2A-Tudor / H3K4me3 peptide binding | Lysine-specific demethylase 4A (Homo sapiens), O75164; note: % is set by controls: 0 for no effect and ±100 for the full control effect; nearly all actives have a fitted effect of over 50% in size
BAZ2B block: qHTS Assay for Inhibitors of BAZ2B; Bromodomain adjacent to zinc finger domain protein 2B (Homo sapiens), Q9UIF8; AlphaScreen BAZ2B-H3K14Ac peptide displacement; Potency, µM (doses to about 114 µM), for the others: at the top dose activity change, negative = inhibition, most hits filed as inhibitors; 360,000 compounds, 4.4% hits; AID 504333, 2011; note: % is set by controls: 0 for no effect and ±100 for the full control effect; nearly all actives have a fitted effect of over 60% in size
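Complex of BAZ2B and biotin-H3K14Ac (50 nM apiece) forms over 30 min at RT, then faces library compounds up to 110 uM for another 30 min; AlphaScreen beads added, 20 min dark incubation, luminescence read.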
* marks the source's active call; other numbers are inactive results; ! = repeats disagree; [ ] = remark or other dose. Calls come from the whole dose curve; as a rule, active = well fitted curve in the direction sought with a large enough effect; inconclusive = small, poorly fitted or top-dose-only effect, or another doubt; inactive = no such curve, though single readings can be large; an effect the other way counts as inactive or inconclusive. Potency is the fitted concentration of half-maximal effect.

For CCC(=O)N1CCCC(C)(C(=O)NS(=O)(=O)c2cccs2)C1 (stereo not given) the results were GLS inhibitor 15%.
Screening COc1cccc(CNCc2cccn2-c2nnc(N3CCN(c4ccccc4)CC3)s2)c1 returned GLS inhibitor 13%, G9a block inconclusive, HP1b chromo inh -23%, JMJD2A Tudor 50µM* and BAZ2B block inconclusive.
Screening CS(=O)(=O)c1ccc(Sc2nc3ccccc3s2)c([N+](=O)[O-])c1 returned GLS inhibitor 0%, G9a block 0%[59 µM], HP1b chromo inh 2%, JMJD2A Tudor inconclusive and BAZ2B block -38%.
CC(C)(C)c1ccc(C(=O)Nn2c(CCC(=O)O)ccc2-c2cccs2)cc1 was read as GLS inhibitor 2%, G9a block 4%[12.7 µM], HP1b chromo inh 2%, JMJD2A Tudor -33% and BAZ2B block inconclusive.
CC1(c2ccccc2)NC(=O)N(CC(=O)Nc2ccc([N+](=O)[O-])cc2)C1=O (stereo not given) was read as GLS inhibitor -12%, G9a block -4%, HP1b chromo inh 25%, JMJD2A Tudor -26% and BAZ2B block -14%.
For O=C(c1cnn2c(-c3ccccc3)cc(-c3ccccc3)nc12)N1CCN(Cc2ccccc2)CC1 the results were GLS inhibitor 6%, HP1b chromo inh 85% and JMJD2A Tudor -1%[11.4 µM].
For CCOC(=O)C1CCCN(Cc2nc(N)nc(Nc3ccccc3OC)n2)C1 (stereo not given) the results were GLS inhibitor 3%, G9a block 26%, HP1b chromo inh 38%, JMJD2A Tudor 56µM* and BAZ2B block inconclusive.
For Cc1c(Cl)cn2c(=O)cc(CN3CCN(c4ccc(F)cc4)CC3)nc2c1Cl the results were G9a block 50µM* and BAZ2B block inconclusive.
Cc1ccnc(NC(=O)c2ccccc2[N+](=O)[O-])c1 was read as GLS inhibitor -5%, G9a block 10µM*, HP1b chromo inh inconclusive, JMJD2A Tudor -17% and BAZ2B block 10%.
`O=C(Nc1ccc(NC(=O)c2cccs2)cc1Cl)c1ccco1` gave GLS inhibitor -4%, G9a block -44%, HP1b chromo inh 35% and JMJD2A Tudor -3%.
Cc1ccc(/C(O)=C2/C(=O)C(=O)N(CC(=O)O)C2c2ccc([N+](=O)[O-])cc2)cc1 (stereo not given) was read as GLS inhibitor inconclusive, G9a block inconclusive, HP1b chromo inh 57%, JMJD2A Tudor 50µM* and BAZ2B block inconclusive.
Cc1cc(C)cc(-n2c(C)c3c(C)nnc(C)c3c2C)c1 was read as GLS inhibitor -1%, G9a block inconclusive, HP1b chromo inh -19%, JMJD2A Tudor inconclusive and BAZ2B block inconclusive.
`CCC(C)NCCCCOc1ccc(Cl)cc1C` (stereo not given) gave GLS inhibitor 3%, G9a block inconclusive, HP1b chromo inh -20%, JMJD2A Tudor 14µM* and BAZ2B block -13%.
Cc1ccc(NC(=O)c2ccc(=O)n(Cc3ccccc3C)c2)c(C)c1 was read as GLS inhibitor 1%, G9a block 5%[59 µM], HP1b chromo inh 14%[57 µM], JMJD2A Tudor -3% and BAZ2B block 4%.
Screening CCCSc1nc2sc3c(c2c(=O)n1-c1ccc(C)c(Cl)c1)CCN(C(C)=O)C3 returned GLS inhibitor 9%, G9a block inconclusive, HP1b chromo inh 21%, JMJD2A Tudor -31% and BAZ2B block -18%.
For O=C(O)CCNC(=O)/C(=C/C=C/c1ccccc1)NC(=O)c1ccccc1 the results were GLS inhibitor -2%, G9a block 40µM*, HP1b chromo inh 19%, JMJD2A Tudor -18% and BAZ2B block -3%.
